Assay [1] has as its target Cellular tumor antigen p53 (Homo sapiens) (UniProt P04637). The assay is described as follows: TOX21_p53_BLA_p4_ratio: Tox21 HCT-116 p53 Agonism Beta-lactamase Assay, Ratio, Phase 4 (AID 2283601). In short, it runs like this:
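Signal is the blue/green (460nm/530nm) ratio of cleaved versus uncleaved CCF4-AM substrate, read after 2 h substrate loading. Cells were HCT116 carrying the p53-responsive beta-lactamase reporter, dosed 16 h at 37C, 5% CO2; CellTiter-Glo measured in parallel.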

The nature of assay [2]: Tanguay_ZF_120hpf_MORT_legacy: (Legacy) Oregon State University Tanguay Lab 120 Hour Post-fertilization zebrafish Assay for Mortality (AID 2283633).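 For AC50: fitted as increase in binary mortality versus DMSO negative control.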 In short, it runs like this:
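Brightfield scoring of embryo death (binary) at 24 and 120 hpf; static exposure 6–120 hpf, 28C, sealed and foil-covered. Pronase-dechorionated 5D wild-type larvae, single embryo per well. DMSO 0.64% v/v; trimethyltin chloride 5uM positive control.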

Assay [3] in a line: Tanguay_ZF_120hpf_YSE_legacy: (Legacy) Oregon State University Tanguay Lab 120 Hour Post-fertilization zebrafish Assay for Yolk Sac Edema (AID 2283634).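 For AC50: actives raise the incidence of yolk sac edema above the DMSO baseline.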 In a few lines: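 Binary brightfield scoring of yolk sac edema at 120 hpf; DMSO baseline, gain-of-signal fitting. Dechorionated 5D larvae, one per well, static exposure 6–120 hpf, 28C, 0.64% DMSO. Dead embryos not scored.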
Assay [4] in a line: Tanguay_ZF_120hpf_AXIS_legacy: (Legacy) Oregon State University Tanguay Lab 120 Hour Post-fertilization zebrafish Assay for Body Axis Malformation (AID 2283635). In short, it runs like this: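 Embryos: 5D wild-type, pronase-dechorionated 4 hpf; static exposure 6–120 hpf, 28C, sealed, dark, 1 embryo/well, 0.64% DMSO. 120 hpf axis malformation scored present/absent; dead embryos excluded. Analysed as gain of signal vs DMSO.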

Assay [5] is described as follows: Tanguay_ZF_120hpf_EYE_legacy: (Legacy) Oregon State University Tanguay Lab 120 Hour Post-fertilization zebrafish Assay for Eye Malformation (AID 2283636).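 Note: binary presence or absence of eye malformation scored by brightfield in 120 hpf larvae.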 In a few lines: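 Binary brightfield scoring of eye defects at 120 hpf after static exposure from 6 hpf of single pronase-dechorionated wild-type embryos (28C, 0.64% DMSO). Non-mortality endpoints omitted where embryos died; fit vs DMSO.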

A short description of assay [6]: Tanguay_ZF_120hpf_SNOU_legacy: (Legacy) Oregon State University Tanguay Lab 120 Hour Post-fertilization zebrafish Assay for Snout Malformation (AID 2283637). In short, it runs like this: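 Binary snout-malformation call at 120 hpf in wild-type 5D embryos, chorion removed by pronase, under static exposure from 6 hpf at 28C (0.64% DMSO). Embryos dying by 24 or 120 hpf excluded.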

A short description of assay [7]: Tanguay_ZF_120hpf_JAW_legacy: (Legacy) Oregon State University Tanguay Lab 120 Hour Post-fertilization zebrafish Assay for Jaw Malformation (AID 2283638).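 For AC50: active means more embryos with jaw malformation than DMSO controls.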 In a few lines:
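Binary jaw-malformation calls at 120 hpf by brightfield imaging; DMSO (0.64% v/v) = baseline. Embryos: 5D wild-type, pronase-dechorionated, one per well from 6 hpf, static exposure, 28C, sealed, dark.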

The nature of assay [8]: Tanguay_ZF_120hpf_OTIC_legacy: (Legacy) Oregon State University Tanguay Lab 120 Hour Post-fertilization zebrafish Assay for Otic Vesicle Malformation (AID 2283639). In short, it runs like this: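 Wild-type zebrafish larvae, whole-embryo exposure from early stage to 120 hpf at 28C. Binary brightfield scoring of otic vesicle morphology, fitted in the positive direction against the DMSO baseline.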

Assay [9] can be described thus: Tanguay_ZF_120hpf_PE_legacy: (Legacy) Oregon State University Tanguay Lab 120 Hour Post-fertilization zebrafish Assay for Pericardial Edema (AID 2283640).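 For AC50: potency for increased incidence of pericardial edema versus DMSO baseline.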 In short, it runs like this: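 Static waterborne exposure, 5D wild-type embryos, 28C, to 120 hpf; final DMSO 0.64% (vol/vol). Binary PE call at 120 hpf by brightfield; fitted upward vs DMSO baseline. 5uM trimethyltin chloride as positive control.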

Assay [10] in a line: Tanguay_ZF_120hpf_SOMI_legacy: (Legacy) Oregon State University Tanguay Lab 120 Hour Post-fertilization zebrafish Assay for Somite Malformation (AID 2283647). In a few lines:
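Binary brightfield scoring of somite defects at 120 hpf in 5D wild-type larvae; one dechorionated embryo per well, static exposure from 6 hpf, 28C, sealed and dark. Final DMSO 0.64%; trimethyltin chloride 5uM positive control.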

The nature of assay [11]: Tanguay_ZF_120hpf_PFIN_legacy: (Legacy) Oregon State University Tanguay Lab 120 Hour Post-fertilization zebrafish Assay for Pectoral Fin Malformation (AID 2283648).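 Note: each larva judged yes or no for fin defect by brightfield with dead larvae skipped.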 In short, it runs like this:
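Pectoral fin malformation was recorded as a binary endpoint at 120 hpf in wild-type Tropical 5D larvae, which had been dechorionated and exposed statically from 6 hpf at 28C in 0.64% DMSO. Dead embryos were excluded.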

The nature of assay [12]: Tanguay_ZF_120hpf_CFIN_legacy: (Legacy) Oregon State University Tanguay Lab 120 Hour Post-fertilization zebrafish Assay for Caudal Fin Malformation (AID 2283649). In a few lines:
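Dechorionated 5D wild-type zebrafish, static exposure 6–120 hpf, 28C, sealed and dark, 0.64% v/v DMSO final. Binary fin-malformation call at 120 hpf, brightfield; gain of signal vs DMSO baseline.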

Assay [13] is described as follows: Tanguay_ZF_120hpf_PIG_legacy: (Legacy) Oregon State University Tanguay Lab 120 Hour Post-fertilization zebrafish Assay for Pigmentation Malformation (AID 2283650). In a few lines:
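Pigment malformation recorded as a binary call at 120 hpf in zebrafish (Tropical 5D) exposed singly from 6 hpf after pronase dechorionation. Static, sealed, 28C exposure, 0.64% DMSO; mortality excludes scoring; positive-direction fit against DMSO.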

The nature of assay [14]: Tanguay_ZF_120hpf_TRUN_legacy: (Legacy) Oregon State University Tanguay Lab 120 Hour Post-fertilization zebrafish Assay for Truncated Body (AID 2283655). In short, it runs like this:
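Whole-embryo zebrafish screen: dechorionated 5D embryos, static exposure 6–120 hpf, 28C, sealed foil-covered plates, 0.64% DMSO. Binary truncation call; gain of signal versus DMSO baseline.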

The nature of assay [15]: TOX21_p53_BLA_p5_viability: Viability Assessment in the Tox21 HCT-116 p53 Agonism Beta-lactamase Assay, Phase 5 (AID 2283600). In short, it runs like this:
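ATP luminescence (CellTiter-Glo, 30 min, RT) served as the viability read-out, with loss of signal indicating cytotoxicity. Compounds in DMSO were pinned at a 217-fold dilution onto 4000 cells/well and incubated 16 h, 37C.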

A short description of assay [16]: Tanguay_ZF_120hpf_CIRC_legacy: (Legacy) Oregon State University Tanguay Lab 120 Hour Post-fertilization zebrafish Assay for Circulatory Malformation (AID 2283651). In a few lines: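 Binary circulatory-malformation call at 120 hpf via brightfield imaging, relative to DMSO controls. Embryos (5D strain, chorion removed) received static, light-shielded exposure at 28C.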

The nature of assay [17]: Tanguay_ZF_120hpf_SWIM_legacy: (Legacy) Oregon State University Tanguay Lab 120 Hour Post-fertilization zebrafish Assay for Swim Bladder Malformation (AID 2283654).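 Note: swim bladder malformation in each larva scored yes or no under brightfield.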 In short, it runs like this: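 Scoring is binary for swim bladder defects at 120 hpf, by brightfield inspection of zebrafish larvae. Embryos were exposed singly from 6 hpf after pronase dechorionation, at 28C with 0.64% DMSO; mortality excluded scoring.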

The nature of assay [18]: Tanguay_ZF_120hpf_BRAI_legacy: (Legacy) Oregon State University Tanguay Lab 120 Hour Post-fertilization zebrafish Assay for Brain Malformation (AID 2283641). In a few lines: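 Read-out: binary brain morphology call at 120 hpf (brightfield), fitted in gain-of-signal direction vs DMSO. Wild-type Tropical 5D embryos, static exposure, 28C, 0.64% DMSO final; 5uM trimethyltin chloride as positive control.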

Molecules are shown by their SMILES. Where “and” joins values, the source holds several entries; their conditions need not be identical. Equal values may be shown once. Records with an inconclusive call do not appear. Calls of active or inactive are those of the source. Rule for the calls: active = hit-call score of the fitted dose curve at least 0.9, where 1 is the maximum; inconclusive = response in the unintended direction; inactive = score below 0.9.

Cellular tumor antigen p53 (Homo sapiens), sequence (P04637 whole entry, looked up): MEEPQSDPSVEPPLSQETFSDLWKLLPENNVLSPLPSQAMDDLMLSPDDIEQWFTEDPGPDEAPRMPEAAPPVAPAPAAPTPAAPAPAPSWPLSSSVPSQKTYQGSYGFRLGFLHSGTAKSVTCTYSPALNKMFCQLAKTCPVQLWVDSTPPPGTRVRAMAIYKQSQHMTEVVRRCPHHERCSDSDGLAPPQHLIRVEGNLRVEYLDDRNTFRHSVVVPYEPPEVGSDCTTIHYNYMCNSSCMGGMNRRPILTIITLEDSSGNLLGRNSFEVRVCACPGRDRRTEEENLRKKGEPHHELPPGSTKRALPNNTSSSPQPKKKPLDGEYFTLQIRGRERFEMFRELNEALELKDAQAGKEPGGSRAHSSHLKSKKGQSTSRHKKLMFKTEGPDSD

As to `CNC(=S)S`, the result in assay [1], in assay [2], in assay [3], in assay [4], in assay [5] and in assay [6] was inactive. Moreover, the result in assay [7], in assay [8], in assay [9], in assay [10], in [11] and in assay [12] was inactive. In addition, the result in assay [13] and in assay [14] was inactive.
For `C=CCC1=C(C)[C@@H](OC(=O)[C@@H]2[C@@H](C=C(C)C)C2(C)C)CC1=O`, the compound was classed as inactive in [15], in assay [1], in assay [2], in assay [3], in assay [5] and in [9]. Further, the compound was called inactive in assay [10], in assay [11], in assay [12], in assay [13], in assay [16] and in assay [17].
Usually AC50 stands for the concentration giving half of the maximal activity seen. In the case of `CC1COC(Cn2cncn2)(c2ccc(Oc3ccc(Cl)cc3)cc2Cl)O1` (centres undefined), the call in assay [15], in assay [2], in assay [6], in [8], in assay [9] and in assay [10] was inactive. For the same compound, the outcome in assay [16] and in assay [17] was inactive. Also, the concentration at half-maximal activity (AC50) was 90.3 µM (active) in assay [1], 8.51 µM (active) in assay [3], 26.6 µM (active) in assay [7] and 3.69 µM (active) in assay [11].
As for `CCCN(CCC)c1c([N+](=O)[O-])cc(S(N)(=O)=O)cc1[N+](=O)[O-]`, the call in assay [2], in [3], in assay [4], in [5], in [6] and in [7] was inactive. In addition, the outcome in [8], in [9], in assay [10], in assay [11], in assay [12] and in assay [13] was inactive. In addition, the call in [16], in [17] and in assay [14] was inactive.
Turning to `CCOc1cc(Oc2ccc(C(F)(F)F)cc2Cl)ccc1[N+](=O)[O-]`, the call in [15], in [1], in assay [2], in assay [3], in assay [4] and in assay [6] was inactive. Also, the compound was classed as inactive in assay [7], in assay [9], in assay [10], in assay [11], in [12] and in assay [17]. For the same compound, in [14], the compound was classed as inactive.
In the case of `CC1=C(C(=O)Nc2ccccc2)SCCO1`, the call in assay [15], in assay [1], in [3], in [4], in assay [6] and in assay [7] was inactive. For the same compound, the outcome in [8], in assay [9], in [12], in assay [13], in assay [16] and in [14] was inactive. In addition, in assay [2], the AC50 was 40.4 µM (active).
As for `COP(N)(=O)SC` (centres undefined), the compound was classed as inactive in assay [15], in [2], in assay [3], in assay [6], in assay [8] and in assay [9]. Moreover, the outcome in assay [10], in assay [12], in assay [13], in assay [16], in [17] and in [14] was inactive.
Turning to `COc1ccc(C(c2ccc(OC)cc2)C(Cl)(Cl)Cl)cc1`, the result in [15], in assay [1], in assay [2], in [3], in assay [4] and in [5] was inactive. In addition, the call in assay [6], in assay [7], in assay [9], in assay [10], in assay [11] and in [12] was inactive. Also, the call in [16], in [17] and in [14] was inactive.
`CCOP(=S)(OCC)SCn1c(=O)oc2cc(Cl)ccc21`: the call in [15], in [1], in assay [2], in assay [3], in [4] and in assay [5] was inactive. Also, the compound was classed as inactive in [6], in assay [8], in assay [10], in [11], in assay [13] and in assay [16]. In addition, the call in [17] and in assay [14] was inactive.
Regarding `Oc1ccccc1-c1ccccc1`, the compound was called inactive in [15], in [1], in assay [2], in [3], in [5] and in [6]. Further, the compound was called inactive in assay [7], in assay [9], in [10], in assay [11], in assay [12] and in assay [13]. The call in assay [16], in assay [17] and in assay [14] was inactive.
Consider `N#CC(CCc1ccc(Cl)cc1)(Cn1cncn1)c1ccccc1` (centres undefined), for which the compound was classed as inactive in [15], in assay [2], in [3], in assay [4], in assay [6] and in assay [7]. Besides, the result in assay [8], in [9], in [18], in assay [10], in assay [11] and in assay [12] was inactive. Besides, the outcome in [13], in [16] and in assay [17] was inactive. In assay [1], the AC50 is 71.5 µM (active).
On to `N#Cc1cc(Br)c(O)c(Br)c1`, for which, in assay [1], the AC50 was 57.9 µM (active) and 74.3 µM (active). In addition, the result in assay [3], in [4], in [5], in assay [6], in assay [7] and in [8] was inactive. In addition, the outcome in assay [9], in [10], in assay [11], in assay [12], in assay [13] and in assay [16] was inactive. Moreover, the result in assay [17] and in assay [14] was inactive.
Regarding `CC(Oc1ccc(Cl)cc1Cl)C(=O)O` (centres undefined), the compound was classed as inactive in assay [15], in [1], in assay [2], in assay [3], in assay [4] and in [5]. The outcome in assay [6], in [8], in [9], in assay [11], in assay [12] and in assay [13] was inactive. The compound was classed as inactive in assay [16] and in assay [17].
As for `O=C(O)c1nc(Cl)ccc1Cl`, the result in assay [15], in assay [2], in [3], in [4], in assay [5] and in assay [6] was inactive. In addition, the call in [7], in assay [8], in assay [9], in assay [10], in [11] and in [12] was inactive. For the same compound, the compound was classed as inactive in [13], in [16], in [17] and in [14].
As to `O=C(Nc1ccccc1)Nc1ccnc(Cl)c1`, the compound was classed as inactive in assay [15], in [2], in [3], in assay [4], in assay [7] and in assay [8]. Also, the compound was called inactive in assay [10], in assay [12], in [13], in assay [16] and in assay [17]. Also, the AC50 in assay [1] is 41 µM (active); in assay [9], 50.5 µM (active).

(Values after PubChem BioAssay (EPA / NIEHS).)
